According to PubChem BioAssay (NCI):
The panel holds about 83,000 compounds, 20% with a hit somewhere; the sample as a whole holds those more often.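 For each line, cells grew in 96-well plates with the test compound present at a single concentration for 48 hours.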 Calls of active or inactive are those of the source. Rule for the calls: active = growth percent below 10; inactive = the rest.

Experiments:
Assay in all cases: NCI-60 one-dose screen, 48 h (100 = growth as untreated, 0 = no growth, -100 = all killed)
Settings in all cases: 10 µM unless noted
HCT-15 colon = test system: HCT-15 colon
HT29 colon = test system: HT29 colon
SNB-75 CNS = test system: SNB-75 CNS
SNB-19 CNS = test system: SNB-19 CNS
PC-3 prostate = test system: PC-3 prostate
SK-MEL-5 melanoma = test system: SK-MEL-5 melanoma
UACC-62 melanoma = test system: UACC-62 melanoma
LOX IMVI melanoma = test system: LOX IMVI melanoma
SK-MEL-28 melanoma = test system: SK-MEL-28 melanoma

Measured: growth

CN1CCN(CC#CCNC(=O)[C@]23CCC(C)(C)C[C@H]2C2=CC[C@@H]4[C@@]5(C)Cc6c([nH]c7ccccc67)C(C)(C)[C@@H]5CC[C@@]4(C)[C@]2(C)CC3)CC1
active: HT29 colon 7.18%
inactive: HCT-15 colon 39.2% | SNB-75 CNS 92.7% | SNB-19 CNS 79.3% | PC-3 prostate 56.7% | SK-MEL-5 melanoma 75.1% | UACC-62 melanoma 95.7% | LOX IMVI melanoma 66.7% | SK-MEL-28 melanoma 79%

Clc1ccc(C2CC(c3cccc(Nc4ccncc4)c3)=NN2c2ccccc2)cc1 (stereo not given)
inactive: SNB-75 CNS 76.2% | SNB-19 CNS 79.7% | PC-3 prostate 36% | SK-MEL-5 melanoma 68.6% | UACC-62 melanoma 93.9% | LOX IMVI melanoma 25.6%
active: HCT-15 colon -48.4% | HT29 colon -9.64% | SK-MEL-28 melanoma 9.8%

O=C(Nc1nc(-c2ccc(Br)cc2)cs1)c1cc(-c2ccc(Br)cc2)nc2ccc(Cl)cc12
inactive: HCT-15 colon 81.6% | HT29 colon 72.6% | SNB-75 CNS 87.3% | SNB-19 CNS 86.7% | PC-3 prostate 72.8% | SK-MEL-5 melanoma 91.2% | UACC-62 melanoma 77.8% | LOX IMVI melanoma 94.8% | SK-MEL-28 melanoma 95.9%

COc1ccc(C2CC(c3cccc(Nc4ccncc4)c3)=NN2c2cc(Cl)cc(Cl)c2)cc1 (stereo not given)
inactive: SNB-75 CNS 65.9% | SNB-19 CNS 91% | PC-3 prostate 33.8% | SK-MEL-5 melanoma 67.5% | UACC-62 melanoma 99.6%
active: HCT-15 colon -67.5% | HT29 colon -17.5% | LOX IMVI melanoma -52.7% | SK-MEL-28 melanoma -49.3%

O=S(=O)(c1ccc(N/N=C\c2ccccc2)cc1)c1ccc(N/N=C/c2ccccc2)cc1
inactive: HCT-15 colon 88.7% | HT29 colon 54.7% | SNB-75 CNS 87% | SNB-19 CNS 81.4% | PC-3 prostate 55.7% | SK-MEL-5 melanoma 74.7% | UACC-62 melanoma 70.8% | LOX IMVI melanoma 63.4% | SK-MEL-28 melanoma 75.6%
